A short description of assay [1]: qHTS assay to identify small molecule antagonists of the retinoic acid receptor (RAR) signaling pathway (AID 1159552; also: nearly all actives have a fitted effect of over 50% in size). In outline:
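Overnight-plated C3RL4 reporter cells get compound, then retinol to 1 uM final; plates sit 6 hr at 37 C, 5% CO2. A luciferase reagent is added and light output recorded after 30 min at room temperature.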
Background: qHTS replaces the single test concentration by a dilution series.

Assay [2] can be described thus: qHTS assay to identify small molecule agonists of the retinoic acid receptor (RAR) signaling pathway (AID 1159553). Also: potency is read from the fitted curve at half-maximal effect. In outline: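 6 hr compound exposure (DMSO vehicle) of overnight-plated C3RL4 RARE-luc cells at 37 C; luminescence quantified after 30 min RT with luciferase reagent.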
In assay [3] the target is Luciferin 4-monooxygenase (Photinus pyralis) (UniProt P08659). Briefly: qHTS assay to identify small molecule inhibitors of firefly luciferase (AID 1224835). Also: nearly all actives have a fitted effect of over 25% in size. Also: potency is read from the fitted curve at half-maximal effect. In outline:
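Quantitative HTS format; KM concentrations of both substrates. Purified P. pyralis FLuc activity quantified from luminescence images.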

A short description of assay [4]: qHTS assay to identify small molecule agonists of the constitutive androstane receptor (CAR) signaling pathway - cell viability counter screen (AID 1224836). Also: nearly all actives have a fitted effect of over 45% in size. Also: potency is read from the fitted curve at half-maximal effect. In outline:
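Fluorescence from CellTiter-Fluor indicates live cells after 23 h exposure. The human hepatoma line expresses hCAR and a CYP2B6-2.2kb reporter. Incubation medium contains 0.75 uM PK11195 (final).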

The nature of assay [5]: qHTS assay to identify small molecule antagonists of the constitutive androstane receptor (CAR) signaling pathway - cell viability counter screen (AID 1224837). Also: nearly all actives have a fitted effect of over 45% in size. Also: potency is read from the fitted curve at half-maximal effect. In outline: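 To flag cytotoxic false antagonists, HepG2 hCAR/CYP2B6-2.2kb cells were treated 23 hr with 15-concentration compound series and 50 nM CITCO at 37 C/5% CO2; CellTiter-Fluor fluorescence was the measured end point.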

Assay [6] has as its target Nuclear receptor subfamily 1 group I member 3 (Homo sapiens) (UniProt Q14994). The experiment in a line: qHTS assay to identify small molecule antagonists of the constitutive androstane receptor (CAR) signaling pathway (AID 1224838).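 Also: HepG2 cells stably expressing hCAR with CYP2B6 luciferase reporter stimulated by CITCO; nearly all actives have a fitted effect of over 40% in size.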 Also: potency is read from the fitted curve at half-maximal effect. In outline: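 Human hepatoma HepG2 cells expressing hCAR and a CYP2B6 promoter (2.2 kb) luciferase construct; compound titration (15 points) with 50 nM CITCO final, 24 h at 37 C/5% CO2; luminescence via ONE-Glo after 30 min at room temperature.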

For assay [7] the target is unchanged. The experiment in a line: qHTS assay to identify small molecule agonists of the constitutive androstane receptor (CAR) signaling pathway (AID 1224839). Also: nearly all actives have a fitted effect of over 15% in size. Also: potency is read from the fitted curve at half-maximal effect. In outline:
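Stable hCAR/CYP2B6-2.2kb HepG2 line in DMEM with 10% FBS; compounds (15 concentrations) and 0.75 uM PK11195 final, 24 h at 37 C/5% CO2, then ONE-Glo luminescence after 30 min.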

Assay [8] in a line: qHTS assay to identify small molecule antagonists of the estrogen related receptor signaling pathway with the pleiotropic PPARgamma coactivator (PGC) from Tox21 10K library - cell viability counter screen (AID 1224840; active = well fitted cell-killing curve with a large enough effect in the repeat runs, not every such curve was filed as active; also: nearly all actives have a fitted effect of over 40% in size; also: potency is read from the fitted curve at half-maximal effect). In outline:
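Seeded PGC/ERR cells (2,000/well, 6 h, 37 C/5% CO2) get compound by pin tool; 17.5 h incubation at 37 C; CellTiter-Fluor added, 30 min, fluorescence measured.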

A short description of assay [9]: qHTS assay to identify small molecule antagonists of the estrogen related receptor signaling pathway with the pleiotropic PPARgamma coactivator (PGC) from Tox21 10K library (AID 1224841; call rule not given here; also: actives are mostly falling curves and most rising ones were filed inactive; nearly all actives have a fitted effect of over 50% in size; also: potency is read from the fitted curve at half-maximal effect). In outline: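 Test chemicals dissolved in DMSO were applied to pre-incubated (6 h) PGC/ERR cells at 2,000 cells/well for an 18 h, 37 C treatment; reporter luminescence was then read using One-Glo.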

Assay [10] is described as follows: qHTS assay to identify small molecule agonists of the estrogen related receptor signaling pathway with the pleiotropic PPARgamma coactivator (PGC) from Tox21 10K library (AID 1224842). Also: nearly all actives have a fitted effect of over 15% in size. Also: potency is read from the fitted curve at half-maximal effect. In outline:
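PGC/ERR reporter cells (NTP line) were seeded 2,000 per well, rested 6 h at 37 C/5% CO2, then pin-dosed with compounds in DMSO for 18 h at 37 C; luciferase read by One-Glo luminescence after 30 min at room temperature.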

Assay [11] has as its target Thyrotropin receptor (Homo sapiens) (UniProt P16473). Briefly: qHTS assay to identify small molecule agonists of the thyroid stimulating hormone receptor (TSHR) signaling pathway (AID 1224843; calls by dose curve; also: nearly all actives have a fitted effect of over 45% in size; also: potency is read from the fitted curve at half-maximal effect). In outline:
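Compounds are titrated over 15 concentrations, in triplicate, onto TSHR-HEK293 cells seeded at 800/well. Plates sit 30 min at room temperature before cAMP-d2 and anti-cAMP cryptate are added; signal is read after a further hour.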

Assay [12] can be described thus: qHTS assay to identify small molecule antagonists of the retinoid acid receptor (RAR) signaling pathway - cell viability counter screen (AID 1159551). Also: nearly all actives have a fitted effect of over 35% in size. In outline: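 Measured by luminescent ATP detection, viability reflects C3RL4 cells treated 6 h at 37 C with test chemicals in the presence of 1 uM (final) retinol.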
Assay [13] in a line: qHTS assay to identify small molecule antagonists of the estrogen related receptor (ERR) signaling pathway from Tox21 library - cell viability counter screen (AID 1224834). Also: nearly all actives have a fitted effect of over 30% in size. Also: potency is read from the fitted curve at half-maximal effect. In outline:
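Seeded ERR cells were rested 6 h at 37 C/5% CO2 before compounds, positive and negative controls or DMSO were added. Incubation continued for 17.5 h, and viability was then quantified by CellTiter-Fluor fluorescence.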

The nature of assay [14]: qHTS assay to identify small molecule antagonists of the estrogen related receptor (ERR) signaling pathway - cell viability counter screen (AID 1224818). Also: potency is read from the fitted curve at half-maximal effect. In outline:
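Compounds dissolved in DMSO were applied to ERR cells seeded at 2,000 per well 6 h earlier. Cell viability followed 17.5 h later via 30-min CellTiter-Fluor fluorescence.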

The nature of assay [15]: qHTS assay to identify small molecule antagonists of the estrogen related receptor signaling pathway with the pleiotropic PPARgamma coactivator (PGC) cell viability counter screen (AID 1224822; also: potency is read from the fitted curve at half-maximal effect). In outline: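 Counter screen for cell viability: PGC/ERR cells, 6 h pre-incubation after plating, 17.5 h compound exposure at 37 C, fluorescence from CellTiter-Fluor after 30 min.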

This passage reports Potency results from PubChem BioAssay (Tox21).

Values joined by “and” are separate entries in the source; they are usually repeats but may differ in a detail not shown here. Identical values can stand only once. Results filed as inconclusive are left out. The source holds several records for some structures; these can differ, active in one and inactive in another. Active and inactive are the calls of the source. Unless noted, calls follow the shape of the dose curve; as a rule, active = well fitted curve in the direction sought with a large enough effect in the repeat runs; inconclusive = weak or mixed curves; inactive = no such curve, though single readings can be large; an effect the other way counts as inactive or inconclusive.

Chain of Thyrotropin receptor (Homo sapiens) (P16473 whole entry, looked up): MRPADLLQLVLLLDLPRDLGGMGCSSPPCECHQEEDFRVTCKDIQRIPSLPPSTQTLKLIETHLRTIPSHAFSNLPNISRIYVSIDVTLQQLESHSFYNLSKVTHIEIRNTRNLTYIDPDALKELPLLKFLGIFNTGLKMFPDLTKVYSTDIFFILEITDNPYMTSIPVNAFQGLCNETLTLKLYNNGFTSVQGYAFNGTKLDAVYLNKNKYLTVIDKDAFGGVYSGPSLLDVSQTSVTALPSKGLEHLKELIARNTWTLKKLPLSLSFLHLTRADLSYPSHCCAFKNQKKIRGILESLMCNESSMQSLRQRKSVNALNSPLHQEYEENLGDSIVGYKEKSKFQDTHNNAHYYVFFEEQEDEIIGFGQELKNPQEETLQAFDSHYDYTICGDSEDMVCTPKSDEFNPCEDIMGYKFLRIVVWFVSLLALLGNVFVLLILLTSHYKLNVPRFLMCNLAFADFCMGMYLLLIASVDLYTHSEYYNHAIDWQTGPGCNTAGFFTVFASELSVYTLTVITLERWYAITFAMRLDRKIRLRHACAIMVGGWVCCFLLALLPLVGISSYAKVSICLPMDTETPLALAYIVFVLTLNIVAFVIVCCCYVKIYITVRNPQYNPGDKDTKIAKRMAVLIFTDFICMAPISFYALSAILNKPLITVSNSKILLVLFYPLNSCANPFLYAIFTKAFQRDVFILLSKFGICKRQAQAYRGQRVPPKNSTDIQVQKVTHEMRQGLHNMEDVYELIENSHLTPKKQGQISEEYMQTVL
Chain of Luciferin 4-monooxygenase (Photinus pyralis) (P08659 whole entry, looked up): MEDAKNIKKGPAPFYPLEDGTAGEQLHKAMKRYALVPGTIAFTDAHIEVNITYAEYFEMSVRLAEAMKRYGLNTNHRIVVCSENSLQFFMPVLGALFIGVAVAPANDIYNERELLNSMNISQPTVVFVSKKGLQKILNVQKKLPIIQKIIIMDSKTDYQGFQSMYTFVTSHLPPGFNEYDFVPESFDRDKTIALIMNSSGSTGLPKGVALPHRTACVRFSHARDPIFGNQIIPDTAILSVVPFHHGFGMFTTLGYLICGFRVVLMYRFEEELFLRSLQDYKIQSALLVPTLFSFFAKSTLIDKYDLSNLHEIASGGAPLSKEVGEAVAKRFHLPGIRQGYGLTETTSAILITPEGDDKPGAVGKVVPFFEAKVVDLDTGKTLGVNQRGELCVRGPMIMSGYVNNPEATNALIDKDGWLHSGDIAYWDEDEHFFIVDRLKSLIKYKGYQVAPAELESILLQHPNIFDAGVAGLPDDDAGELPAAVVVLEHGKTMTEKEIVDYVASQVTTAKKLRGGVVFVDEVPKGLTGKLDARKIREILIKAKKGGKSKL
Chain of Nuclear receptor subfamily 1 group I member 3 (Homo sapiens) (Q14994 whole entry, looked up): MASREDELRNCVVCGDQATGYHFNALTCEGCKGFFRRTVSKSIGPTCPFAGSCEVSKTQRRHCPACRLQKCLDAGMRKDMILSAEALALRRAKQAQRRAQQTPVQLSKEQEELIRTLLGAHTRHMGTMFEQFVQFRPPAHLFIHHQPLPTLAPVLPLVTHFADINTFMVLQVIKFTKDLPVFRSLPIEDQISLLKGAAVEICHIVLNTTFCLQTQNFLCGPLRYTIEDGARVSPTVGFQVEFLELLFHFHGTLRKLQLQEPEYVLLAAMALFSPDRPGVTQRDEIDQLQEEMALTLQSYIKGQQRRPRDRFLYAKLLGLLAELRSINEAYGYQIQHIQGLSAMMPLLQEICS

In the case of `Nc1ncnc2nc[nH]c12`, the Potency entry in assay [1], in [2], in [3], in assay [4], in assay [5] and in assay [6] was “inactive” in each case. For the same molecule, the Potency result in assay [7], in assay [8], in [9] and in [11] was “inactive” each time. Also, in assay [10], the Potency is 54.5 µM (active).

Consider `CCCCOCCOCCO`, for which the Potency entry in [12], in assay [1], in [2], in [13], in assay [3] and in assay [4] was “inactive” in each case. The Potency result in assay [5], in assay [8] and in [11] was “inactive” throughout.

Take `CCCCNS(=O)(=O)c1ccccc1`: the Potency result in assay [12], in assay [1], in assay [2], in assay [3], in [4] and in assay [5] was “inactive” throughout. Further, the Potency entry in assay [8] and in [11] was “inactive” in each case.

Consider `CCCC(=O)O`, for which the Potency result in assay [12], in [1], in assay [2], in [3], in [4] and in assay [5] was “inactive” throughout. For the same molecule, the Potency entry in assay [6], in assay [7], in assay [8], in [9], in assay [10] and in assay [11] was “inactive” each time.

Take `Cc1cccc(N(C)C(=S)Oc2ccc3ccccc3c2)c1`: the Potency result in [12], in assay [1], in assay [13], in [3], in assay [4] and in assay [5] was “inactive” throughout. Moreover, the Potency result in [6], in assay [8] and in [11] was “inactive” in each case. Also, the Potency in assay [2] is 2.43 µM (active) and 13.3 µM (active); in assay [7], 27.3 µM (active) and 26.6 µM (active).

Regarding `CN(C)C(=N)N=C(N)N`, the Potency result in assay [12], in assay [2], in [13], in assay [4], in [5] and in [6] was “inactive” throughout. Moreover, the Potency entry in assay [7], in assay [8] and in assay [11] was “inactive” in each case.

`COC(=O)C1=C(C)NC(C)=C(C(=O)OCCN(C)Cc2ccccc2)C1c1cccc([N+](=O)[O-])c1` (centres undefined): the Potency result in assay [12], in assay [3], in [6] and in assay [7] was “inactive” throughout. Also, the Potency in assay [14] is 23.7 µM (active); in [15] it was 23.7 µM (active); in assay [13], 27.1 µM (active) and 23.7 µM (active); in [4], 48.3 µM (active); in assay [5], 43 µM (active) and 23.7 µM (active); in [8] it was 30.5 µM (active) and 26.6 µM (active). Besides, the Potency in assay [11] was 30.5 µM (active).

On to `O=C(c1ccc(OCCN2CCCCC2)cc1)c1c(-c2ccc(O)cc2)sc2cc(O)ccc12`, for which the Potency entry in assay [12], in [6] and in assay [7] was “inactive” in each case. Also, the Potency in assay [13] is 30.7 µM (active) and 48.6 µM (active) and 18.8 µM (active); in [8], 24.4 µM (active) and 30.6 µM (active).

Regarding `O=S(=O)(O)c1ccc(O)cc1`, the Potency entry in [12], in assay [1], in [2], in [3], in assay [4] and in [5] was “inactive” each time. For the same molecule, the Potency entry in assay [8] and in [11] was “inactive” in each case.

For the molecule `O=C(Nc1ccc([N+](=O)[O-])cc1Cl)c1cc(Cl)ccc1O`, the Potency result in assay [1] and in [11] was “inactive” in each case. The Potency was 43.3 nM (active) and 82 nM (active) in [2]; 3.86 µM (active) and 1.3 µM (active) in assay [13]; 399 nM (active) and 301 nM (active) in [3]; 6.86 µM (active) and 4.61 µM (active) in assay [4]; 5.45 µM (active) and 3.26 µM (active) in assay [5]; “inactive and 4.11 µM (active)” in assay [6]. Also, the Potency in assay [7] is 1.54 µM (active) and 820 nM (active); in [8], 2.73 µM (active).

In the case of `c1ccc2c(c1)c1cccc3ccc4cccc2c4c31`, the Potency entry in assay [12], in assay [3], in assay [4], in assay [5], in assay [6] and in assay [8] was “inactive” each time. Also, the Potency entry in [11] is “inactive”. Moreover, the Potency in [7] was 13.6 µM (active) and 27.3 µM (active).

Take `CCCCC(CC)COC(=O)c1ccc(N(C)C)cc1` (centres undefined): the Potency result in assay [12], in assay [1], in assay [2], in assay [13], in assay [3] and in [4] was “inactive” in each case. Further, the Potency result in [5], in assay [6], in assay [8] and in assay [11] was “inactive” throughout. Also, in [7], the Potency was 24.5 µM (active) and inactive.

Turning to `Cc1ccc2c(n1)Oc1ccc(C(C)C(=O)OCC(=O)N(C)C)cc1C2` (centres undefined), the Potency entry in assay [12], in assay [1], in assay [13], in assay [4], in [5] and in [6] was “inactive” throughout. Besides, the Potency entry in assay [8], in assay [9], in [10] and in assay [11] was “inactive” throughout. Also, the Potency in assay [2] is 10.6 µM (active) and 8.41 µM (active); in assay [3], 17.4 µM (active) and 15.5 µM (active); in assay [7], 11.9 µM (active).

As for `O=C(Nc1ccc(Cl)cc1)Nc1ccc(Cl)c(Cl)c1`, the Potency result in assay [1], in [6], in [10] and in assay [11] was “inactive” in each case. The Potency is 3.06 µM (active) and 3.35 µM (active) in assay [2]; 12.1 µM (active) and 6.86 µM (active) and 18.8 µM (active) in [13]; 5.62 µM (active) and 10 µM (active) and 9.77 µM (active) in assay [3]; 17.2 µM (active) in assay [4]; 15.4 µM (active) in [5]; 3.44 µM (active) and 4.22 µM (active) in [7]. Moreover, the Potency in assay [9] is 12.1 µM (active) and inactive.

Consider `O=CCCCC=O`, for which the Potency entry in assay [12], in assay [13], in assay [3], in [4], in assay [5] and in assay [6] was “inactive” in each case. For the same molecule, the Potency result in assay [7], in [8], in [9] and in assay [10] was “inactive” throughout.

For `O=C(/C=C/C=C/c1ccc2c(c1)OCO2)N1CCCCC1`, the Potency result in assay [12], in [1], in assay [4], in assay [5], in [6] and in assay [8] was “inactive” throughout. Moreover, the Potency entry in assay [9] and in [11] was “inactive” each time. Besides, the Potency was 3.86 µM (active) and 1.93 µM (active) in [2]; 5.04 µM (active) and 6.33 µM (active) in assay [3]; 1.73 µM (active) and 3.86 µM (active) in assay [7]; 17.3 µM (active) and 9.69 µM (active) in assay [10].
